Measurements from PubChem BioAssay.
Calls of active or inactive are those of the source. Unless noted, how the calls were made is not given here.

Tests used:
[1] = system: Wnt5a (protein binding on small-molecule microarray); assay: Wnt5a binders on small-molecule microarray, primary screen, biophysical, 635/667 nm fluorescence (AID 1142); conditions: 635 nm fluorescence, higher = more signal;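 further: fluorescence read at 667 nm with signal to noise per printed feature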
[2] = cell viability in Huh7 cells, primary screen, cytotoxicity control for HCV replication inhibitor project, CellTiter-Glo luminescence, basal, 48 h (AID 1143); conditions: Huh7 HCV replicon, higher = more signal, called active from +8 up or from −8 down;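 further: Huh7 hepatoma cells carrying a hepatitis C replication reporter with no stimulus; test concentration not given here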
[3] = P. aeruginosa biofilm formation inhibitors, primary screen, PAO1 strain, BacTiter-Glo luminescence, LB-PBS (AID 1144); conditions: 12 h, higher = more signal
[4] = CREB reporter modulators without forskolin, primary screen, cell-based, PC12, CRE-LacZ reporter, unstimulated (AID 1145); conditions: no forskolin, luminescence, 4.5 h, higher = more signal, called active from +8 up or from −8 down
[5] = CREB reporter modulators under forskolin, primary screen, cell-based, PC12, CRE-LacZ reporter, forskolin-stimulated (AID 1146); conditions: luminescence, 4.5 h, higher = more signal, called active from +8 up or from −8 down;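 further: PC12 cells with 6xCRE LacZ reporter stimulated by forskolin 10 µM; beta-galactosidase reporter signal reflecting CREB driven transcription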
[6] = target: Streptavidin (Streptomyces avidinii) (UniProt P22629); assay: streptavidin binders on small-molecule microarray, primary screen, artefact control for SMM compound annotation, biophysical, 635/667 nm fluorescence (AID 1147); conditions: streptavidin binding, higher = more signal;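 further: signal reflects streptavidin binding to arrayed compounds as a control protein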
[7] = small-molecule binders of probe aInhba, primary screen, biochemical, small-molecule microarray, 635/667 nm fluorescence (AID 1148); conditions: higher = more signal;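 further: score merges 667nm spot fluorescence with signal-to-noise for antibody binding to printed compounds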
Torsin-1A (Homo sapiens) [8] = target: Torsin-1A (Homo sapiens) (UniProt O14656); assay: torsin A binders from cell lysate, primary screen, small-molecule microarray, wild-type, 635/667 nm (AID 1149); conditions: COS7 hTOR1A-WT lysate, 635 nm fluorescence, higher = more signal
Torsin-1A (Homo sapiens) [9] = target: Torsin-1A (Homo sapiens) (UniProt O14656); assay: small-molecule binders of mutant TOR1A in lysate, primary screen, cell lysate, small-molecule microarray, COS7 lysate, 635/667 nm fluorescence (AID 1150); conditions: COS7 hTOR1A mutant lysate, 635 nm fluorescence, higher = more signal;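 further: score pools 667 nm emission and signal to noise measuring lysate protein binding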
[10] = system: Sonic hedgehog protein (Shh); assay: small-molecule binders of Shh protein, primary screen, biochemical, small-molecule microarray, 635/667 nm fluorescence (AID 1151); conditions: small-molecule microarray binding, 635 nm fluorescence; higher = more signal;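 further: Shh protein binding to compounds spotted on small-molecule microarray slides; score combines spot fluorescence intensity with signal-to-noise across triplicate slides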
[11] = E. coli DRC41 culture turbidity changes, primary screen, E. coli filamentation inducer project, strain DRC41, OD650, 48 h (AID 1152);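 further: E. coli MC1000 strain DRC41 lacking acrAB efflux pump and sulA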; conditions: E. coli DRC41 (acrAB sulA), higher = more signal, called active from +8 up or from −8 down
[12] = small-molecule binders of probe aLefty1, primary screen, biochemical, small-molecule microarray, 635/667 nm fluorescence (AID 1153); conditions: higher = more signal;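 further: score merges spot fluorescence with signal-to-noise ratio from the scanned slide images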
[13] = PSAC antagonists in infected red cells, primary screen, cell-based, P. falciparum Indochina, OD700, 1 h (AID 1154); conditions: P. falciparum Indochina infected RBC osmotic lysis, higher = more signal, called active from +8 up or from −8 down
[14] = PSAC antagonists in infected red cells, primary screen, cell-based, P. falciparum Indochina, OD700, 2 h (AID 1155);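 further: lysis reports solute entry through the parasite surface anion channel PSAC; channel blockers reduce lysis of infected cells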; conditions: P. falciparum Indochina infected erythrocytes, osmotic lysis OD700; higher = more signal, called active from +8 up or from −8 down
[15] = osmotic lysis modulators in infected erythrocytes, primary screen, PSAC antagonist project, cell-based, P. falciparum Indochina, OD700, 3 h (AID 1156); conditions: higher = more signal, called active from +8 up or from −8 down
[16] = PSAC antagonists in infected red cells, primary screen, cell-based, P. falciparum Indochina, OD700, 18 h (AID 1157); conditions: P. falciparum Indochina infected erythrocytes, osmotic lysis OD700, 18 h; higher = more signal, called active from +8 up or from −8 down
[17] = modulators of S6 phosphorylation in cells, primary screen, cell-based, A549, cytoblot, luminescence, serum-stimulated (AID 1158); conditions: A549 phospho-S6 cytoblot, 5 h, higher = more signal;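 further: serum-stimulated A549 lung adenocarcinoma cells; signal is phosphorylated S6 detected by cytoblot immunostaining with HRP secondary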
[18] = target: NADPH oxidase 2 (Homo sapiens) (UniProt P04839); assay: NOX2-dependent H2O2 signal modulators, primary screen, NOX inhibitor project, cell-based, HEK293-NOX2, PMA-stimulated, Amplex Red fluorescence (AID 1159); conditions: 45 min, higher = more signal, called active from +8 up or from −8 down; further: test concentration not given here
[19] = target: NADPH oxidase 4 (Homo sapiens) (UniProt Q9NPH5); assay: NOX4-dependent H2O2 signal modulators, primary screen, NOX inhibitor project, cell-based, HEK293-NOX4, tetracycline-induced, Amplex Red fluorescence (AID 1160); conditions: 45 min, higher = more signal, called active from +8 up or from −8 down
[20] = target: NADPH oxidase 5 (Homo sapiens) (UniProt Q96PH1); assay: NOX5-dependent H2O2 signal modulators, primary screen, NOX inhibitor project, cell-based, HEK293-NOX5, Amplex Red fluorescence (AID 1161); conditions: HEK293-NOX5, ionomycin, 45 min, higher = more signal
NADPH oxidase 5 (Homo sapiens), sequence (Q96PH1 whole entry, looked up): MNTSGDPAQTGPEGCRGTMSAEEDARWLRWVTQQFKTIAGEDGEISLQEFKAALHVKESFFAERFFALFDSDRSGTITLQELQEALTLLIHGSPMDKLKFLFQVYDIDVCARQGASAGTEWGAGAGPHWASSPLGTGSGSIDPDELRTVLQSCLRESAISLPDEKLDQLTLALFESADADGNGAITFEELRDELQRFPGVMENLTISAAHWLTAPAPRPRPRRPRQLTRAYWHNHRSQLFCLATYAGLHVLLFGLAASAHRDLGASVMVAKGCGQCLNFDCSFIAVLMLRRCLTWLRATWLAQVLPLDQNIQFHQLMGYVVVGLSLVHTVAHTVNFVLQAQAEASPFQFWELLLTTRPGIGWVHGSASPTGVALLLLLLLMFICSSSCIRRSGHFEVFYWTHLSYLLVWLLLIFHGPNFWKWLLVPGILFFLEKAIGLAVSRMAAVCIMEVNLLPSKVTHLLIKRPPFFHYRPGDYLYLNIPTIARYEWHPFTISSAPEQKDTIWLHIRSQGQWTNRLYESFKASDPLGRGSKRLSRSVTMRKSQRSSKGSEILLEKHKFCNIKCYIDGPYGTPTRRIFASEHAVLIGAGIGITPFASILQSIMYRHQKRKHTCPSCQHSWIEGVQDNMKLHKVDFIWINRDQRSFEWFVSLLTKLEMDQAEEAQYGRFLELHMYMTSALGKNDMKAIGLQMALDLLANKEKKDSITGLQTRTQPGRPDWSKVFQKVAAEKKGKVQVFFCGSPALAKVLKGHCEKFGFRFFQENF

NADPH oxidase 4 (Homo sapiens), sequence (Q9NPH5 whole entry, looked up): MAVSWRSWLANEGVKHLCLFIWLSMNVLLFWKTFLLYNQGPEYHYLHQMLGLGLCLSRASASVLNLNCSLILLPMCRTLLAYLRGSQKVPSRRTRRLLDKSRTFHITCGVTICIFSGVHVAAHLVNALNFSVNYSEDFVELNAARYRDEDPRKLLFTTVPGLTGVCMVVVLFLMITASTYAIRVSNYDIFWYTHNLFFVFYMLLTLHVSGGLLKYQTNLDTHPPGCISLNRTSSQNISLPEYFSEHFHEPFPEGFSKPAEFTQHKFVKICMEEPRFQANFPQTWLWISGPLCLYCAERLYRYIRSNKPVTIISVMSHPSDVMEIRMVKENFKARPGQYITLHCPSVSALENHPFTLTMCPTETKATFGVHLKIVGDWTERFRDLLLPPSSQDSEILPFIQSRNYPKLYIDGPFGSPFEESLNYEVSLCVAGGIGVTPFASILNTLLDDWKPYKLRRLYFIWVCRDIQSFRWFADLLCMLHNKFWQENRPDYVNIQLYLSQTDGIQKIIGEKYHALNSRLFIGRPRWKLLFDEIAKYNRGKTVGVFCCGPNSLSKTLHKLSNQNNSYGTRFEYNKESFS
NADPH oxidase 2 (Homo sapiens), sequence (P04839 whole entry, looked up): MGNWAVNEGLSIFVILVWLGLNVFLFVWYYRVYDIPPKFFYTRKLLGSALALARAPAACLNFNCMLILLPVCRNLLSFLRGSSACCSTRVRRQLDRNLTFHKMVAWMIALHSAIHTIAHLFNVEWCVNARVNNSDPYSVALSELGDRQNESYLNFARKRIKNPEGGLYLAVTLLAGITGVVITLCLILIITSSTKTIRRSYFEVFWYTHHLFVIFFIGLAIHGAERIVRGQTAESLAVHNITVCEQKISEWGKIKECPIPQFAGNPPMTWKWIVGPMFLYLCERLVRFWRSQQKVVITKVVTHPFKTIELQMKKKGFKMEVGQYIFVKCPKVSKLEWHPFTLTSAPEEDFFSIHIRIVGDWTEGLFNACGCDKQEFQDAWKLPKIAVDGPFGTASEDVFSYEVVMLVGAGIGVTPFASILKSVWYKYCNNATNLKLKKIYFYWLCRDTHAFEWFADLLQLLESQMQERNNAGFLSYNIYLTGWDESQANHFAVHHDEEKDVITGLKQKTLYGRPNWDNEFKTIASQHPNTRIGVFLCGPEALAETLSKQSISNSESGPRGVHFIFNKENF
Streptavidin (Streptomyces avidinii), sequence (P22629 whole entry, looked up): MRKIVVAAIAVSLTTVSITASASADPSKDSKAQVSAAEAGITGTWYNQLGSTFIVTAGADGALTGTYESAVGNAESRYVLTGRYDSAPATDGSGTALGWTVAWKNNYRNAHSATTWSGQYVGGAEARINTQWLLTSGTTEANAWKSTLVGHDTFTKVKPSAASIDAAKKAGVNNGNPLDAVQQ
Torsin-1A (Homo sapiens), sequence (O14656 whole entry, looked up): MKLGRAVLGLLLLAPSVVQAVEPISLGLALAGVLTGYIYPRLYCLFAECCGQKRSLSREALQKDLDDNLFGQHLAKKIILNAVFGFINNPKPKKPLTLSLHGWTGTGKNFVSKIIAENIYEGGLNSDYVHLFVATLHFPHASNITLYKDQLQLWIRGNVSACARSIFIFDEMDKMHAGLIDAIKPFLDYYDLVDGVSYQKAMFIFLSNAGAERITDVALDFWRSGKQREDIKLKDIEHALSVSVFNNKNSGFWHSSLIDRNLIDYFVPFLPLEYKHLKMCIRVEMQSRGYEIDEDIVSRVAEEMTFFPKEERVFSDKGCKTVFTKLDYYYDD

Structure (SMILES)	composite z-score [1]	z-score [2]	z-score [3]	z-score [4]	z-score [5]	composite z-score [6]	composite z-score [7]	composite z-score (Torsin-1A (Homo sapiens) [8])	composite z-score (Torsin-1A (Homo sapiens) [9])	composite z-score [10]	z-score [11]	composite z-score [12]	z-score [13]	z-score [14]	z-score [15]	z-score [16]	z-score [17]	z-score [18]	z-score [19]	z-score [20]
CON=C(C)CCN1CCCCc2nc(C)c(C)cc21	0.0272	0.559 (inactive)	-0.0896 (inactive)	0.397 (inactive)	1.13 (inactive)	-0.0284	-0.0131	1.5	0.816	0.936	-1.23 (inactive)	0.168	-0.149 (inactive)	-0.117 (inactive)	-0.374 (inactive)	0.269 (inactive)	-0.834	-0.0289 (inactive)	-0.0593 (inactive)	-0.836
CCOC(=O)[C@H](CC(C)C)NC(=O)CCC1CC(OC(=O)NCCc2ccc(F)cc2)CC2(CCCC(COC(=O)NCCCN3CCCC3=O)O2)O1 (stereo not given in full)	0.189	0.378 (inactive)	-0.31 (inactive)	0.109 (inactive)	0.319 (inactive)	0.484	-0.0195	1.66	0.1	0.894	-0.237 (inactive)	-0.28	1.3 (inactive)	0.0591 (inactive)	-0.172 (inactive)	-0.194 (inactive)	0.181	0.575 (inactive)	0.775 (inactive)	0.802
COc1ccc(O[C@H]2C=C[C@@H](C#Cc3ccccc3)O[C@@H]2CO)cc1	-0.0391	-4.1 (inactive)	0.451 (inactive)	0.653 (inactive)	-0.003 (inactive)	0.966	-0.182	-0.0668	-0.0971	0.0864	0.311 (inactive)	0.042	2.26 (inactive)	0.323 (inactive)	-0.24 (inactive)	-0.144 (inactive)	0.297	1.33 (inactive)	-0.196 (inactive)	-0.196
CCOC(=O)[C@H](Cc1ccccc1)NC(=O)CCC1CC(OC(=O)NCCc2ccc(F)cc2)CC2(CCCC(COC(=O)NCc3cccc(C(F)(F)F)c3)O2)O1 (stereo not given in full)	0.011	-2.08 (inactive)	0.885 (inactive)	-0.162 (inactive)	-0.605 (inactive)	0.899	-0.101	0.386	0.376	1.48	0.048 (inactive)	0.0834	-1.14 (inactive)	0.277 (inactive)	-0.017 (inactive)	0.344 (inactive)	-0.354	0.575 (inactive)	0.488 (inactive)	0.837
